PubChem BioAssay (NCATS)
Records with an inconclusive call do not appear. Entries that show only a call come without a potency. Calls of active or inactive are those of the source. The call rests on the fitted dose curve; in most records, active means well fitted inhibition curve with a large enough effect; inconclusive means small, poorly fitted or top-dose-only effect; inactive means flat fitted curve, though single readings scatter. Peptide text beside a SMILES is read from it.

What follows are compounds tested on CRL-7250 (assay: qHTS assay to identify novel small-molecules to repurpose for Merkel cell carcinoma treatment (AID 1296009; further: nearly all actives have a fitted effect of over 60% in size)). Settings: MCC and control cell lines, CellTiter-Glo viability, 72 h; series mostly up to 92 µM.
Outline: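 Luminescence from CellTiter-Glo, read 10 min after addition at room temperature, reported viability following a 72 hr, 37 degree celsius treatment with NPC or MIPE compounds in titration; values normalized to plate controls.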
With `CC(C)(OC1OC(CO)C(O)C(O)C1O)C1CCC(O)(CO)C2CC(=O)C(C)(O)C2C1` (centres undefined) the Potency was “inactive”. For `C/C(=C\CCC(C)(C)O)CCO[C@@H]1O[C@H](CO[C@@H]2O[C@@H](C)[C@H](O)[C@@H](O)[C@H]2O)[C@@H](O)[C@H](O)[C@H]1O`, the Potency was “inactive”. In the case of `COc1c2c(c(C)c3c1C(=O)OC3)OC1(C)CC(O)C34OC(O)(CCC3(C)C1C2)OC4(C)C` (centres undefined), the Potency is reported as “inactive”. For `CCCCc1c(-c2ccc(OC)cc2)[nH]c2nccnc12`, the Potency was “inactive”. With `CC1NC(=O)CNC(=O)C(C(C)C)NC(=O)C2CCCN2C(=O)C(C(C)C)NC(=O)C(Cc2c[nH]c3ccccc23)NC1=O` (centres undefined) (cyclo(GAWVPV); configuration not given here) the Potency was “inactive”. For `C[C@@H]1CC[C@]2(C(=O)O[C@@H]3O[C@H](CO)[C@@H](O)[C@H](O)[C@H]3O)CC[C@]3(C)C(=CCC4[C@@]5(C)C[C@@H](O)[C@H](O)[C@](C)(C(=O)O)C5CC[C@]43C)[C@@H]2[C@]1(C)O` (some centres undefined), the Potency was “inactive”. `NC[C@@H]1O[C@@H](O[C@@H]2[C@@H](O[C@@H]3O[C@H](CO)[C@@H](O)[C@H]3O)[C@H](O)[C@@H](N)C[C@H]2N)[C@@H](N)[C@H](O)[C@H]1O` was tested, and the outcome was “inactive [at 9.27 µM]”. For `C=C(C(=O)OC)[C@]12O[C@@](C)(CC[C@@]3(O)/C(=C\C)C(=O)O[C@]3(C)C[C@@H]1OC(=O)C(CO)CN1CCCC1C(=O)O)CC2=O` (some centres undefined), the Potency was “inactive”. In the case of `OC[C@@]1(O)CO[C@@H](OC[C@H]2O[C@@H](Oc3ccccc3)[C@H](O)[C@@H](O)[C@@H]2O)[C@@H]1O`, the Potency is reported as “inactive”.
